This note sets out measurements from PubChem BioAssay (NCATS).

Test [1] can be described thus: Panc-1005 Cancer Cell Toxicity qHTS against the NCATS CANVASS Library (AID 1347349). Note: nearly all actives have a fitted effect of over 60% in size. To be noted: Panc-1005 viability, CellTiter-Glo luminescence, 72 h; series mostly up to 38.3 µM. The gist of the method:
(§1)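 Viability was assessed by adding CellTiter-Glo reagent to treated cultures and reading luminescence after 15min at room temperature. Treatment lasted 72 h at 37 degrees C/5% CO2, using an 11-point series on 1000 cells/well.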
A general note: In qHTS, concentration-response curves come from the screen itself.

Test [2] in a line: qHTS for ATAD5 Agonist screened against the NCATS CANVASS Library (AID 1347367). The following applies: HEK293T ATAD5-luciferase reporter, luminescence, 16 h; series mostly up to 46.1 µM. The gist of the method:
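Luminescence read-out: ATAD5-driven luciferase in stably transfected HEK 293T cells, which rises post-transcriptionally with DNA damage. Cells were exposed 16hr at 37C to test compound; a CellTiter-Fluor fluorescence read (1hr) measured viability first.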

A short description of test [3]: G06 Cancer Cell Toxicity qHTS against the NCATS CANVASS Library (AID 1347368). Note: nearly all actives have a fitted effect of over 60% in size. Note: potency is the fitted concentration of half-maximal effect. To be noted: G06 dog glioma cells, viability ATP luminescence, 72 h; series mostly up to 46.1 µM. A digest of the protocol: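 ATP luminescence (CellTiterGlo) readout of cytotoxicity. Canine G06 glioma cells, 500/well, 72 hr incubation at 37C with compounds; bortezomib titration served as control.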

Test [4] can be described thus: qHTS assay for small molecule disruptors of mitochondrial membrane potential screened against the NCATS CANVASS Library (AID 1347389). Note: nearly all actives have a fitted effect of over 60% in size. Note: potency is the fitted concentration of half-maximal effect. The following applies: HepG2 mitochondrial membrane potential, m-MPI red/green ratio, 1.5 h; series mostly up to 46.1 µM. A digest of the protocol:
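Red/green fluorescence ratio read-out: J-aggregates ex 540/em 590 nm, monomers ex 490/em 535 nm. HepG2, 1 hr compound treatment, then 30 min Mito-MPS dye at 37C. 11-pt qHTS concentration series.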

Test [5] can be described thus: qHTS for activators of Nrf2/ARE signaling pathway screened against the NCATS CANVASS Library (AID 1347391). Note: nearly all actives have a fitted effect of over 60% in size. Note: potency is the fitted concentration of half-maximal effect. To be noted: ARE-bla HepG2, beta-lactamase reporter, 16 h; series mostly up to 46.1 µM. The gist of the method: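 HepG2 ARE-bla; cpd 11-pt qHTS, 16 h 37C/5% CO2; CCF4 substrate 2 h RT; read ex 405 / em 460 + 530 nm. Viability by CellTiter-Glo luminescence, 30 min RT.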

Test [6] in a line: HPAF-II 24hr Apoptosis Induction qHTS against the NCATS CANVASS Library (AID 1347356). To be noted: HPAF-II caspase-3/7 Caspase-Glo luminescence; series mostly up to 46.1 µM. A digest of the protocol: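 500 HPAF-II cells/well; compounds in 11-pnt qHTS; 24 h, 37 C/5% CO2; Caspase-Glo 3/7 added, 15 min RT dark; luminescence read. Doxorubicin control.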
Test [7] deals with Nuclear receptor subfamily 1 group I member 3 (Homo sapiens) (UniProt Q14994). Briefly: qHTS for Constitutive Androstane Receptor (CAR) Agonist screened against the NCATS CANVASS Library (AID 1347373).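 Note: every well also contained 1.5 µM PK11195 alongside the test compound.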 To be noted: HepG2-hCAR-CYP2B6 luciferase reporter, ONE-Glo luminescence; series mostly up to 46.1 µM. A digest of the protocol:
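Luciferase read-out (ONE-Glo, 30 min RT) of CYP2B6-2.2kb promoter activity in double-stable HepG2-hCAR cells after 24hr compound exposure with 1.5uM PK11195 present; viability measured first by CellTiter-Fluor.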

Test [8] is described as follows: qHTS for Antimalaria activity screened against the NCATS CANVASS Library (AID 1347380). Note: nearly all actives have a fitted effect of over 40% in size. Note: potency is the fitted concentration of half-maximal effect. To be noted: P. falciparum Dd2 growth, SYBR Green fluorescence, 72 h; series mostly up to 28.7 µM. The gist of the method: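 SYBR Green fluorescence (ex 485, em 535 nm) read after saponin/Triton lysis and 18 h further incubation; Dd2 asexual blood-stage parasites, 72 h compound exposure, 11-pt concentration series, 2.5% hematocrit, 0.3% parasitemia.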

Test [9] in a line: OV-KATE Cancer Cell Toxicity qHTS against the NCATS CANVASS Library (AID 1347345). Note: potency is the fitted concentration of half-maximal effect. The following applies: OV-KATE cells viability, CellTiter-Glo luminescence, 72 h; series mostly up to 38.3 µM. The gist of the method:
as §1

SMILES strings stand for the structures. Results filed as inconclusive are left out. The source made the active and inactive calls. Calls come from the whole dose curve; as a rule, active = well fitted curve in the direction sought with a large enough effect; inconclusive = small, poorly fitted or top-dose-only effect, or another doubt; inactive = no such curve, though single readings can be large; an effect the other way counts as inactive or inconclusive. Numbered stars: 1 amine (or outer) side, 2 acyl side, 3 side chain; on linkers, the order of the positions; unused ones are H or OH. Square brackets hold non-standard residues; d marks the D form. Peptide text beside a SMILES is read from it. * marks the point of attachment. X1 = CCCCCCCCCC(=O)[C@H](C(=O)[*:2])[C@@H]1CNC(=O)[C@@H](N[*:1])CS1; Octanoyl = CCCCCCCC(=O)*

Chain of Nuclear receptor subfamily 1 group I member 3 (Homo sapiens) (Q14994 whole entry, looked up): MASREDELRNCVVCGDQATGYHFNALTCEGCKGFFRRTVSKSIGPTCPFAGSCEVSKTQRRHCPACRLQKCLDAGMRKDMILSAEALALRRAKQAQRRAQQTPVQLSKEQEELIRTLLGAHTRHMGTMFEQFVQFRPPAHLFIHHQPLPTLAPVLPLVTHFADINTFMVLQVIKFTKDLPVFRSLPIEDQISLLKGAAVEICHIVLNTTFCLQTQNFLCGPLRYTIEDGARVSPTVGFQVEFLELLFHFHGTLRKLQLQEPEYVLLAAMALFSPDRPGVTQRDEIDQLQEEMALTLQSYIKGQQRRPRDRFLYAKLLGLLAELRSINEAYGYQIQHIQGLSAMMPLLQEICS

Take `CC1C(=O)C23CCC1C[C@]21O[C@@H]2C(C)(C)C=CC(=O)[C@@]23COC1=O` (some centres not stated): the Potency entry in test [1], in [2], in [3], in test [4] and in [5] was “inactive” each time.
On to `C=C(C)[C@@H]1CC[C@]2(C)CC[C@]3(C)[C@H](CC[C@@H]4[C@@]5(C)CC[C@H](O)C(C)(C)[C@@H]5CC[C@]43C)[C@@H]12`, for which the Potency result in test [1], in [3], in [4] and in test [5] was “inactive” each time. For the same molecule, the call in test [6] and in test [7] was inactive.
As for `CCCCCCCCCCCCCCC[C@H](O)C[C@@H](O)C[C@@H](O)C[C@@H](O)C[C@@H](O)C[C@H]1CC=CC(=O)O1`, the Potency entry in test [2] and in test [5] was “inactive” in each case. Further, the Potency in [3] is 2.64 µM (active); in test [8], 3.75 µM (active).
Consider `O=C(O)[C@@]12CO[C@@]3(O)C4CCN(CC[C@H]31)[C@H]4c1c2[nH]c2ccccc12`, for which the result in test [6] and in test [7] was inactive. Also, the Potency entry in [2], in test [3] and in test [5] was “inactive” in each case.
As for `CC1=CC[C@@]2(C[C@@H]1O)[C@@H](C(=O)O)CC[C@H]2C(C)C`, the Potency entry in test [1], in test [2], in [3], in test [4] and in test [5] was “inactive” each time. Besides, the call in test [6] and in test [7] was inactive.
As to `C=C1C(=O)O[C@H]2C[C@H](C)[C@@H]3CC(=O)C(C)=C3[C@H](O)[C@H]12`, the Potency was 13.3 µM (active) in test [9] and 7.43 µM (active) in test [3]. The outcome in test [6] and in test [7] was inactive. Further, the Potency result in [2] is “inactive”.
Regarding `C/C(=C\[C@H](C)C(=O)CCCC1CC(=O)NC(=O)C1)C(O)[C@@H](C)[C@H](O)C/C=C/CC/C=C/C(=O)O` (some centres not stated), the Potency result in [1], in test [4] and in test [5] was “inactive” in each case. Further, the outcome in test [6] and in test [7] was inactive.
On to `CO[C@@H]1[C@H](O)[C@@H](C)O[C@@H](OC[C@@H]2C(C)OC(=O)/C=C/[C@H](C)C(O[C@@H]3O[C@H](C)CC4(OC(=O)O[C@@H]4C)C3O)[C@@H](C)CC(C)C(=O)CC[C@H]3OC23)[C@@H]1OC` (some centres not stated), for which the Potency result in [8] and in test [4] was “inactive” each time.
`C=C1C[C@@]23C=CC(=O)[C@@](C)(CCC(=O)Nc4c(O)ccc(C(=O)O)c4O)C2C[C@@H]1C(O)C3` (some centres not stated): the Potency entry in [1], in [2], in test [3] and in test [5] was “inactive” each time. Besides, the call in test [6] and in test [7] was inactive.
Consider `CO[C@@H]1C[C@@H](C[C@H]2CC[C@H](C)[C@H]([C@@H](C)C(=O)O)O2)O[C@]2(O[C@](C)([C@H]3CC[C@@](C)([C@@H]4O[C@@H]([C@H]5O[C@](C)(O)[C@H](C)C[C@@H]5C)C[C@@H]4C)O3)C[C@H]2C)[C@@H]1C`, for which the call in test [6] was inactive. Besides, the Potency entry in test [2] and in test [5] was “inactive” throughout. In test [3], the Potency was 0.132 µM (active).
In the case of `CCCCCCCC(=O)N[C@@H](CC(C)C)C(=O)N[C@H](C=O)CCC(=O)O` (Octanoyl-Leu-Glu-aldehyde), the Potency entry in [1], in [2], in [3], in test [4] and in test [5] was “inactive” throughout. Besides, the molecule was called inactive in [7].
As to `CC[C@@H]1C[C@@]2(CC)OC(=O)[C@@]3(CC)OC(=O)[C@@H]1[C@@H]23`, the Potency result in [2], in test [3], in test [4] and in test [5] was “inactive” throughout.
With `CC(C)=CCC/C(C)=C/Cc1c(O)c(CC=C(C)C)c(O)c2c(=O)c3cc(O)ccc3oc12`, the Potency entry in test [2] was “inactive”. Besides, the Potency in [3] was 23.5 µM (active); in test [4], 1.86 µM (active); in test [5], 2.63 µM (active). Further, the call in test [7] was inactive.
Regarding `COc1cc(O)c2c3c(c(O)cc(C)c13)C(=O)OC2`, the Potency result in [1] and in test [3] was “inactive” throughout. Moreover, the outcome in test [6] and in test [7] was inactive.
Turning to `COc1c(O)cc2oc(-c3ccccc3)cc(=O)c2c1O`, the Potency entry in test [1] and in test [3] was “inactive” throughout. In addition, the result in [6] was inactive. The Potency in [5] was 13.2 µM (active).
With `CCCCCCCCCCCCCCCC(=O)OC/C=C(\C)CCCC(C)CC(C)C(C)C` (configuration not stated), the molecule was classed as inactive in test [6]. In addition, the Potency entry in test [2], in test [3] and in test [5] was “inactive” throughout.
`C=C(C)CC[C@H](Cc1c(O)cc(O)c2c1O[C@H](c1ccc(O)cc1O)CC2=O)C(=C)C`: the Potency result in test [9] and in test [3] was “inactive” throughout. Besides, the molecule was called inactive in test [6]. Moreover, the Potency in test [4] is 18.6 µM (active).
On to `C=C(NC(=O)c1csc(-c2nc3c(cc2O)-c2nc(cs2)C(=O)NC(C(C)O)C(=O)N/C(=C(\C)O)c2nc(cs2)C(=O)NC2c4nc(cs4)C(=O)NC(COC(=O)c4c5c6c(cccc6n4O)COC(=O)[C@@H](OC4C[C@](C)(O)[C@H](N(C)C)[C@H](C)O4)C2OC5)c2nc-3cs2)n1)C(N)=O` (some centres not stated), for which the Potency entry in test [1], in test [2] and in test [5] was “inactive” each time. In addition, the molecule was called inactive in test [7].
For `O=C(O)Cc1c[nH]c2ccccc12`, the Potency entry in test [1], in test [2], in test [4] and in test [5] was “inactive” each time. Further, the result in test [6] and in test [7] was inactive.
On to `COc1ccc([C@@H]2c3cc(OC)c(OC)cc3C(=O)C(C)C2C)cc1OC` (some centres not stated), for which the Potency result in test [1], in test [3] and in [4] was “inactive” each time. Also, the molecule was classed as inactive in test [6] and in test [7].
For the molecule `C[C@@H]1C[C@H]2C[C@]3(CCCCN3C)[C@@H]3C[C@H]2[C@H](C1)N(C)C3`, the Potency result in test [1] and in test [4] was “inactive” in each case. In test [3], the Potency was 18.7 µM (active). For the same molecule, in test [7], the outcome was inactive.
As for `CO[C@@H]1[C@H](O)[C@@H](C)O[C@@H](OC[C@H]2/C=C/C=C/C(=O)C(C)C[C@H](C)C(O[C@@H]3O[C@H](C)CC4(OC(=O)O[C@@H]4C)C3O)[C@@H](C)/C=C/C(=O)OC2C)[C@@H]1OC` (some centres not stated), the Potency entry in test [1] and in test [2] was “inactive” throughout. In addition, the call in [6] and in [7] was inactive. In addition, the Potency in [5] is 14.8 µM (active).
On to `C=CC(C)(C)C(=O)[C@@H](C)[C@@H]1CC[C@](C)(C=C)O1`, for which the Potency entry in test [1], in test [2], in [3] and in test [5] was “inactive” each time. Besides, the molecule was classed as inactive in test [6].
Regarding `O=C(O)CC1OCc2c(O)cccc21` (configuration not stated), the molecule was classed as inactive in test [6]. Besides, the Potency result in test [2], in [3], in test [4] and in test [5] was “inactive” each time.
As for `C=C[C@]1(C)CC[C@@H]([C@H](C)C(=O)/C=C/C(C)C)O1`, the molecule was called inactive in test [6]. Also, the Potency entry in test [2], in test [3] and in test [5] was “inactive” each time.
Regarding `C[C@@H]1O[C@@H](Oc2c(-c3ccc(O)cc3)oc3cc(O)cc(O)c3c2=O)[C@H](O)[C@H](O)[C@H]1O`, the Potency result in [1], in test [2], in test [3], in test [4] and in test [5] was “inactive” in each case. The result in [7] was inactive.
As to `CCCCCCCCCC(=O)[C@@H]1C(=O)N[C@@H](CC(C)C)C(=O)N[C@H](C)C(=O)N2CCC[C@H]2C(=O)N[C@@H](C(C)C)C(=O)N[C@H]2CS[C@H]1CNC2=O` (cyclo(L[dA]PV[X1])), the Potency entry in [1] and in test [2] was “inactive” throughout. The outcome in test [6] was inactive.
